For some assays here: Results with a measured potency or affinity are listed apart.
Tests used:
Parameters in all cases: scale not given: direction of the effect not stated beside the values
[1] = target: Protein translocase subunit SecA (Escherichia coli (strain K12)) (UniProt P10408); experiment: Assay to Identify E. coli SecA ATPase Inhibitors; format: functional; conditions: 30 µM
[2] = target: T1, Ubiquitin-activating enzyme e1, putative (Leishmania donovani (strain BPK282A1)) (UniProt E9BSI1); experiment: Leishmania donovani Ubiquitin Activating Enzyme (LdE1); format: functional; conditions: 30 µM
T1 sequence (whole entry): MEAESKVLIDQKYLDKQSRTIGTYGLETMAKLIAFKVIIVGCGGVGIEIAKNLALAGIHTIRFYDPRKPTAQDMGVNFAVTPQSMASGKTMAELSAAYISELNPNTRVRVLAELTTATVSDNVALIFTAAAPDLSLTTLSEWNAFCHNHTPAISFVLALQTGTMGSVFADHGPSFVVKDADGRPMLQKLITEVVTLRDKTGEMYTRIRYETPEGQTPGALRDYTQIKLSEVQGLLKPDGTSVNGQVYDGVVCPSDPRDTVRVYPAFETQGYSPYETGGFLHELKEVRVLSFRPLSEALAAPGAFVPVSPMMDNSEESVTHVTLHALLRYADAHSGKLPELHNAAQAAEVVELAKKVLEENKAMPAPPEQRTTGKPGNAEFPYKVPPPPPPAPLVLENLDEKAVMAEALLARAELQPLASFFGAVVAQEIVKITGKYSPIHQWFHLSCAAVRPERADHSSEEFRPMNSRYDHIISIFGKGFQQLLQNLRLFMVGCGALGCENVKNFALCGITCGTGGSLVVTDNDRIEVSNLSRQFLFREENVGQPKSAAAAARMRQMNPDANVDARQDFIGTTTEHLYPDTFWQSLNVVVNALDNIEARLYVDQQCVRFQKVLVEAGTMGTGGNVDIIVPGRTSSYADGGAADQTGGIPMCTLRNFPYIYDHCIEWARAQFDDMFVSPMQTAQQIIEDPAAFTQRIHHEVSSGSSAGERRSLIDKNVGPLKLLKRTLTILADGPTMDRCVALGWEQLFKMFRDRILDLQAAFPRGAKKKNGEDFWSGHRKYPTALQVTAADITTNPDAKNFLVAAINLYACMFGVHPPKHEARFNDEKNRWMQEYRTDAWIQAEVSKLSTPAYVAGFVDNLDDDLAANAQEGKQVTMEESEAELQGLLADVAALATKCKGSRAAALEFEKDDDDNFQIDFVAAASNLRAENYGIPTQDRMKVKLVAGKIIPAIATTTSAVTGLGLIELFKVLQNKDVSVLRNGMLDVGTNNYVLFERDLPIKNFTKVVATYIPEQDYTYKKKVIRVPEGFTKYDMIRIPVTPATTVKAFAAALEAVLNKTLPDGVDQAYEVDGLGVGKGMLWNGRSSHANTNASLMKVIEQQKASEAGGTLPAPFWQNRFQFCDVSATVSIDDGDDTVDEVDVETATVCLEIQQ

[3] = target: AMP-activated protein kinase, AMPK (Homo sapiens) (UniProt P54646+O43741+P54619+Q9UGJ0+Q9Y478+Q13131+Q9UGI9); experiment: AMP-dependent Kinase enzyme assay. An in vitro enzyme assay that detects ADP turnover that is directly proportional to AMPK activity. This uses naive AMPK that is activated during the assay with MK-8722; format: functional; conditions: 30 µM
[4] = target: Sialic acid-binding Ig-like lectin 9 (Homo sapiens) (UniProt Q9Y336); experiment: Hs-Siglec9 ALPHAscreen SOP 20170721; conditions: 10 µM
Sialic acid-binding Ig-like lectin 9 (Homo sapiens), sequence (Q9Y336 whole entry): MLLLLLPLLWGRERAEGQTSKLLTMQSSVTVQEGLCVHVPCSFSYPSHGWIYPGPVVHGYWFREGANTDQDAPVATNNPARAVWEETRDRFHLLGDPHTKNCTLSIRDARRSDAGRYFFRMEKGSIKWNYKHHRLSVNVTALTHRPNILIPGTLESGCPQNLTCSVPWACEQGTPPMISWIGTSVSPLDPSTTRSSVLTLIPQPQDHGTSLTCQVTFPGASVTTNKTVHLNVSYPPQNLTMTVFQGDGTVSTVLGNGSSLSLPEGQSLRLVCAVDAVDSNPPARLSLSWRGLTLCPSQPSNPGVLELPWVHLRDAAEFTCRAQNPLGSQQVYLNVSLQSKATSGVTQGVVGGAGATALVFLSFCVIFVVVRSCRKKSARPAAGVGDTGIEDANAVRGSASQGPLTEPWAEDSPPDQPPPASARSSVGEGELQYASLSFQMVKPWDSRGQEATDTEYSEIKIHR

Trypanosoma cruzi = experiment: Trypanosoma cruzi phosphomannomutase and mannose-1-phosphate guanylyltransferase assay; format: functional; conditions: 10 µM
[5] = target: T2, Arginase-2, mitochondrial (Homo sapiens) (UniProt P78540); experiment: in vitro enzyme assay to detect the production of urea directly proportional to the activity of Arginase II; format: functional; conditions: 33.3 µM; further: in the data most compounds retested in dose-response had high values
T2 sequence (whole entry): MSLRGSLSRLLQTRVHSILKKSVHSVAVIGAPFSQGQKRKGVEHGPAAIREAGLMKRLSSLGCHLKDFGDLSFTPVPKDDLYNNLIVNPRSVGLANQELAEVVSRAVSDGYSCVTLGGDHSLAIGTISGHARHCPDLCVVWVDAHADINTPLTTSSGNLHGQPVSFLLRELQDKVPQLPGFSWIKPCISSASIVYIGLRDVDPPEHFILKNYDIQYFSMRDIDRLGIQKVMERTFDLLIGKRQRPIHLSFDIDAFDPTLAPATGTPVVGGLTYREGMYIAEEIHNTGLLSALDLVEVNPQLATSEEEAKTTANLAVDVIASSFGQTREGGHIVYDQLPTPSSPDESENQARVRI

[6] = target: T3, Proteasome subunit beta (Trypanosoma cruzi) (UniProt O96673); experiment: Trypanosoma cruzi proteasome chymotrypsin-like activity (TcProtChymo) assay.; further: in the data most compounds retested in dose-response had high values; format: functional; conditions: 9.37 µM
T3 sequence (whole entry): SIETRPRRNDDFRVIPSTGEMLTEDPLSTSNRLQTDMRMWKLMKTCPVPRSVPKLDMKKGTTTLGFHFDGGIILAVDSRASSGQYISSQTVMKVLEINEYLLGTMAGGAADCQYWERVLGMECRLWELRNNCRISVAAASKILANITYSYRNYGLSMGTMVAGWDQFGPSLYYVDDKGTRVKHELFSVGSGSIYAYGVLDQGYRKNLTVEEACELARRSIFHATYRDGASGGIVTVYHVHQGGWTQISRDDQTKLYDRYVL

Homo sapiens = species on record: Homo sapiens; experiment: To identify inhibition of the IFN signalling (Jak-Stat) pathway via expression of an eGFP reporter gene under the control of an IFN-stimulated response element (ISRE) containing MxA promoter.; format: functional; conditions: 30 µM
[7] = target: T4, Tyrosyl-tRNA synthetase, putative (Trypanosoma cruzi (strain CL Brener)) (UniProt Q4DSP6); experiment: Trypanosoma cruzi tyrosyl tRNA synthetase (TcYRS) _High Tyrosine SOP; format: functional; conditions: 30 µM; further: in the data most compounds retested in dose-response had high values
T4 sequence (whole entry): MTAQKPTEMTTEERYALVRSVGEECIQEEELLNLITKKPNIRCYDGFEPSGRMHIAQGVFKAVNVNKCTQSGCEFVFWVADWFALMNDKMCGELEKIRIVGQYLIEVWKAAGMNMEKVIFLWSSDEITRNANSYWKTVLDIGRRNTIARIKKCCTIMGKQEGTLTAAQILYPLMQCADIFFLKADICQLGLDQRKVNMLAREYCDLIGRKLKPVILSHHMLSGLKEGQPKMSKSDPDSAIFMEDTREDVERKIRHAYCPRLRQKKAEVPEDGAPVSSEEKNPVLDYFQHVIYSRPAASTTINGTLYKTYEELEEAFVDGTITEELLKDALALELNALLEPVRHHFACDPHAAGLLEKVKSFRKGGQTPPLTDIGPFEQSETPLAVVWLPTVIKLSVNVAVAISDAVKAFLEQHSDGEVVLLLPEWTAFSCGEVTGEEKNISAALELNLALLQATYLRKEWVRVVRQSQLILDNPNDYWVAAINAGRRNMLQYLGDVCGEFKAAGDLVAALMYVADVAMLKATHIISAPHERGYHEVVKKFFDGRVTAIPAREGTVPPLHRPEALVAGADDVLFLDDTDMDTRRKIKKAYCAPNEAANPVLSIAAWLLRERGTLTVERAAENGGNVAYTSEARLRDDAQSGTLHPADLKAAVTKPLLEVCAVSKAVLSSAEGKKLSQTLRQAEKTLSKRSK

[8] = target: T4, Tyrosyl-tRNA synthetase, putative (Trypanosoma cruzi (strain CL Brener)); experiment: Trypanosoma cruzi tyrosyl tRNA synthetase (TcYRS) SOP; format: functional; conditions: 30 µM
[9] = target: Chromo domain-containing protein 1 (Saccharomyces cerevisiae (strain ATCC 204508 / S288c) (Baker's yeast)) (UniProt P32657); experiment: ScCHD-1 Enzyme Inhibition Assay; format: functional; conditions: 30 µM; further: in the data most compounds retested in dose-response had high values
Chromo domain-containing protein 1 (Saccharomyces cerevisiae (strain ATCC 204508 / S288c) (Baker's yeast)), sequence (P32657 whole entry, the tested form may be a part): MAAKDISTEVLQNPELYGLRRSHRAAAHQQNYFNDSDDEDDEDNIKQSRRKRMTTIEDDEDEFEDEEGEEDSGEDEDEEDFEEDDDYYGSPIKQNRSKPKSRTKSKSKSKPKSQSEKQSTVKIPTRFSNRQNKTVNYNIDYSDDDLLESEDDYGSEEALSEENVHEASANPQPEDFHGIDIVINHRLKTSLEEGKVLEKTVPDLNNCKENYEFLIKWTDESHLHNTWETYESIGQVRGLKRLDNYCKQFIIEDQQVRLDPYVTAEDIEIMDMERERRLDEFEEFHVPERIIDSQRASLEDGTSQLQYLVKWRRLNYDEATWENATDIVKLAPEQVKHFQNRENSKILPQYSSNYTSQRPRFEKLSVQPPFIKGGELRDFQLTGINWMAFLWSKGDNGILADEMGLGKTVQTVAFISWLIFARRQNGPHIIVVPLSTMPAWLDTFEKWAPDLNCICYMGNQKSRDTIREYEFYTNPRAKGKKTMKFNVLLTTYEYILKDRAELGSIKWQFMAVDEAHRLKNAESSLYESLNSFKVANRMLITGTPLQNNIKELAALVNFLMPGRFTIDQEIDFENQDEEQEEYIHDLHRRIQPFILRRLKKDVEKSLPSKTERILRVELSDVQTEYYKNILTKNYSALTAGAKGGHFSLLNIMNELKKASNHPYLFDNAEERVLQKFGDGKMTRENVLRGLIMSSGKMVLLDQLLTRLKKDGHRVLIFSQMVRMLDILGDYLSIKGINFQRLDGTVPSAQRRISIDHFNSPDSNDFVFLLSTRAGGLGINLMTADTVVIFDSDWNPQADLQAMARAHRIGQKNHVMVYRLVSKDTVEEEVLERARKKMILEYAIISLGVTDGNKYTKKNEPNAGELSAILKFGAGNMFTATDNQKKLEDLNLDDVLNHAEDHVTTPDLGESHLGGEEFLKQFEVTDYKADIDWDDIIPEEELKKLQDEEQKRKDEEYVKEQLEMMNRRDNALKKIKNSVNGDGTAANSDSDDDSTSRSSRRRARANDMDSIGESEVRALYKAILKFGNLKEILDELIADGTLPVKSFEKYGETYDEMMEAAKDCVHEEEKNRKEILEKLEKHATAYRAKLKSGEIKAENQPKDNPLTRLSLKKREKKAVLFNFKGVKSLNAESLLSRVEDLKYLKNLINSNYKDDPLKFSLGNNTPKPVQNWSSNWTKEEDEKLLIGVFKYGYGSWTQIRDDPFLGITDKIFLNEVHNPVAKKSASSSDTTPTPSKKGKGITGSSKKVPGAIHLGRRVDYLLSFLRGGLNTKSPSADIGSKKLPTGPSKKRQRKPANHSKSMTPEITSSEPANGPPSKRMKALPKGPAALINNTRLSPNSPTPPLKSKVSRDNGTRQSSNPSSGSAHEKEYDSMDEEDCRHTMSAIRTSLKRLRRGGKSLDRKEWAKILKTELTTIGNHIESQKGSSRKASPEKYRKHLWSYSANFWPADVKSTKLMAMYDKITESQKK

Protein translocase subunit SecA (Escherichia coli (strain K12)), sequence (P10408 whole entry): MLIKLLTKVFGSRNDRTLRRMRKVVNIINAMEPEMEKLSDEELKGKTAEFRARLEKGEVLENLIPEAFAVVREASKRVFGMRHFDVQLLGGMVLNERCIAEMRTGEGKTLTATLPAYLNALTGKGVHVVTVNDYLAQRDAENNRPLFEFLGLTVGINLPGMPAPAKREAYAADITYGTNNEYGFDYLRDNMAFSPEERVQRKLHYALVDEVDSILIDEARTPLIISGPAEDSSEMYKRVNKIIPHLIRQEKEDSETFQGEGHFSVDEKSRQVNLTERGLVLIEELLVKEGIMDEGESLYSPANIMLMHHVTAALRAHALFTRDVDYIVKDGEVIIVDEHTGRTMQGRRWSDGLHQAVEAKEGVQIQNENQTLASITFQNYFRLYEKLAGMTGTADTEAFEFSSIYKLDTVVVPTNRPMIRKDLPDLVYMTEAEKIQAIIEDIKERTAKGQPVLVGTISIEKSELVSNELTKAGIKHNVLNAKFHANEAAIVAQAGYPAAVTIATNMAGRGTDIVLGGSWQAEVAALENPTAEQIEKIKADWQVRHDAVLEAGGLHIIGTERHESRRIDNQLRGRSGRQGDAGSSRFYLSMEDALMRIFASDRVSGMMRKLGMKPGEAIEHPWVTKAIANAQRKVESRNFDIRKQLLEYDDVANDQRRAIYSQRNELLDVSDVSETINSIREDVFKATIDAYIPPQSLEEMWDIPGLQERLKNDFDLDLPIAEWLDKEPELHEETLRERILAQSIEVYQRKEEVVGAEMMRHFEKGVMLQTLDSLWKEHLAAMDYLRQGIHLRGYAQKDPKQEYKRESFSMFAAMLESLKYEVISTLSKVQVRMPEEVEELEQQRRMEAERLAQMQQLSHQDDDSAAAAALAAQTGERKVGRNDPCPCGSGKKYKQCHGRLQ

Row | SMILES | Percent Effect [1] [%] | Percent Effect [2] [%] | Percent Effect [3] [%] | Percent Effect [4] [%] | Percent Effect (Trypanosoma cruzi) [%] | Percent Effect [5] [%] | Percent Effect [6] [%] | Percent Effect (Homo sapiens) [%] | Percent Effect [7] [%] | Percent Effect [8] [%] | Percent Effect [9] [%]
1 | CS(=O)(=O)NC1CCc2c(ccc(=O)n2CC2CC2)C1 (configuration not stated) | -2.67 | 10.7 | 7.1 | 2.38 | -3.54 | 2.56 | 10.7 | -2.08 | 6.38 | 14.1 | 0.517
2 | O=S(=O)(NCC1CCN(c2ccccn2)CC1)c1ccccc1F | -1.81 | 23.4 | 0.655 | -16.3 | 3.25 | -5.81 | 12 | 14.5 | 2.12 | 14.1 | -12.6
3 | O=C(CC1CCCC1)N1CCCC1c1nc(O)cc(-c2ccccn2)n1 (configuration not stated) | -6.13 | 20.3 | 1.3 | 16.7 | -0.395 | -4.41 | 13.9 | 1.89 | 6.45 | 19.5 | -15.4
4 | Cc1noc(C)c1C(=O)N1CCCC1c1c(C)nn(C)c1Cl (configuration not stated) | -4.44 | 7.59 | -2.1 | 8.04 | 5.38 | -4.56 | -1.72 | 4.02 | 2.46 | 8.86 | -0.777
5 | Cc1ccc(C(=O)N2CCCC2c2nnc3n2CCCCC3)o1 (configuration not stated) | 0.332 | -1.39 | 7.46 | -3.27 | -2.23 | -11.9 | 6.84 | -2.88 | 2.1 | -5.13 | -1.81
6 | Cc1ccc(C)c(C(NC(=O)C(C)(C)C)c2cccnc2)c1 (configuration not stated) | -1.95 | 13 | 3.34 | -1.13 | 4.63 | -0.645 | 14.3 | 21.8 | 4.23 | 6.41 | -10.2
7 | Cc1nc(C)n(CC2CCCN2CC(=O)Nc2cc(C(C)C)no2)n1 (configuration not stated) | -3.86 | 18.4 | -3.35 | 10.4 | 1.03 | -0.36 | 8.21 | 22.5 | 4.43 | 16.1 | -3.86
8 | CCCNCC1(O)CCCN(Cc2cccc(C)c2)C1=O (configuration not stated) | -3.44 | 0 | 3.08 | -2.93 | 1.57 | -1.82 | -2.66 | -21.7 | 3.23 | 5 | -1.9
9 | COc1c(C2CCCN2C(=O)c2ccc(Cl)o2)c(C)nn1C (configuration not stated) | -5.93 | 13.5 | -4.28 | 21.4 | 2.93 | 4.17 | 10.6 | -2.68 | 5.94 | 18.3 | -0.337
10 | Cc1nn(C)c(N(C)C)c1CNCc1cccc(OCCN(C)C)c1 | -0.484 | 15.8 | -1.72 | 5.4 | -8.08 | -4.98 | 14.4 | 23.3 | -1.47 | 7.32 | -6.3
11 | O=C(CN1CCC(c2cccc(F)c2)C1)NCC(F)(F)F (configuration not stated) | -0.194 | 18.4 | -1.43 | -3.51 | 3.57 | -1.15 | 18.1 | 36.1 | 6.37 | 21.9 | -8.57
12 | COc1ccccc1CC(=O)N1CCCC(n2nc(C)cc2C)C1 (configuration not stated) | 4.86 | 0 | 2.98 | -5.42 | -1.23 | 5.32 | 1.06 | 2.12 | -0.493 | -3.8 | -0.887
13 | Cc1cc(C(=O)NCc2ccnc(N(C)C)c2)c(C)o1 | -4.79 | 23.4 | -3.99 | -6.37 | -5.24 | -1.42 | 8.62 | -12 | 4.85 | 12.2 | -10.6
14 | Cc1noc(Cl)c1CCC(=O)N1CCC(CC(N)=O)CC1 | -6.39 | 18.4 | -6.93 | 6.68 | 6.63 | -3.96 | 13.6 | 10.4 | 4.43 | 18.5 | -7.5
15 | CSCCCN1CC[C@@H](NC(=O)c2cnccn2)[C@H](O)C1 | -3.48 | 5.41 | -0.599 | 6.12 | 3.09 | -1.43 | 11.6 | 5.1 | 8.99 | 19.5 | 1.39
16 | CCN1CC2(CCC1=O)CCN(C(=O)c1ccc(Cl)cc1O)CC2 | 0.161 | 12.5 | -4.82 | 5.1 | 4.37 | 25.6 | 4.56 | 19.3 | 4.21 | 15.4 | -5.87
17 | CCc1nc(CN2CCCC(N(C)Cc3cnn(C)c3)C2)no1 (configuration not stated) | -1.5 | 8.22 | -0.902 | 3.69 | 2.74 | 5.91 | 9.23 | -2.09 | 1.07 | 2.5 | -3.19
18 | Cc1ccc(NC2CCN(C(=O)CC3CCCO3)CC2)nn1 (configuration not stated) | -3.13 | -5.41 | -10.4 | 8.84 | -2.17 | 2 | 1.8 | 5.87 | 1.48 | -8.64 | 0.857
19 | CC(C)N(C)Cc1nnc2n1CCN(Cc1ccncc1)CC2 | -1.23 | 8 | 2.82 | -4.03 | -3.67 | -54.7 | 2.73 | 1.94 | -2.08 | 5 | -6.5
20 | CSCC(CCO)NC(=O)Nc1cc(Br)ccc1C (configuration not stated) | 0.198 | 5.48 | 11.7 | 4.67 | 2.35 | 4.09 | 15.6 | -12 | 1.07 | 5 | 106
21 | CN(CC(=O)NC1(C#N)CCCC1)C1CCCN(c2cccnn2)C1 (configuration not stated) | -3.01 | 7.89 | -63.6 | 7.82 | 8.12 | 2.16 | 11.6 | -30.1 | 6.4 | 18.5 | -6.35
22 | COc1cccc(C2CC(=O)Nc3nc(N4CCOCC4)sc32)c1OC (configuration not stated) | 63.9 | 42.1 | 16 | 0.0251 | -0.487 | 21.3 | 18.1 | -7.88 | 5.32 | 10.4 | -8.79

Reference: ChEMBL document CHEMBL3988442, “University of Dundee, Small-Polar-MMV Screening Library” (2021)
